These results are taken from PubChem BioAssay (Tox21).

A number with no mark means an inactive call. Records with an inconclusive call do not appear. The source made the active and inactive calls. Unless noted, calls follow the shape of the dose curve; as a rule, active = well fitted curve in the direction sought with a large enough effect in the repeat runs; inconclusive = weak or mixed curves; inactive = no such curve, though single readings can be large; an effect the other way counts as inactive or inconclusive.

Assay [1] can be described thus: qHTS assay to identify small molecule HDAC inhibitors (AID 1259364).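 Also: wild-type HCT-116 cells with endogenous class I/II HDAC activity; top concentration of the series differs between compounds; nearly all actives have a fitted effect of over 45% in size.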 In outline:
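Screening used wild-type human colon HCT-116 cells incubated overnight, dosed with compounds for 2 hours, and assayed with a homogeneous luminogenic HDAC I/II reagent for 30 minutes at room temperature.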

Assay [2] is described as follows: qHTS assay to identify small molecule HDAC inhibitors - cell viability counter screen (AID 1259365). Also: series mostly up to about 92 µM; nearly all actives have a fitted effect of over 50% in size. In outline: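 Cytotoxicity was gauged in wild-type HCT-116 cells after a brief 2hr treatment with DMSO-dissolved compounds at 37C and 5% CO2, using CellTiter-Glo luminescence developed for 30min at room temperature.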
Assay [3] can be described thus: qHTS assay to identify small molecule agonists of the sonic hedgehog signaling (Shh) pathway - cell viability counter screen (AID 1259366). Also: nearly all actives have a fitted effect of over 50% in size. In outline: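 Stable Gli1-Luc NIH/3T3 clone, 2,000 cells/well. Compound exposure 24hr at 37C. Read-out: CellTiter-Fluor fluorescence.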
(Quantitative high-throughput screening tests each substance at several concentrations.)

The nature of assay [4]: qHTS assay to identify small molecule antagonists of the sonic hedgehog signaling (Shh) pathway - cell viability counter screen (AID 1259367). Also: nearly all actives have a fitted effect of over 55% in size. In outline: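 Viability was read by CellTiter-Fluor fluorescence in the same wells, reagent added 23 hr into compound treatment and incubated 1 hr at 37C. The 3T3 Gli1-Luc reporter cells (2,000/well) received conditioned medium after compound and ran 24 hr.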

Assay [5] is described as follows: qHTS assay to identify small molecule agonists of the sonic hedgehog signaling (Shh) pathway (AID 1259368; calls by dose curve;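 also: NIH/3T3-derived 3T3Gli1-Luc cells carrying a stable Gli1-driven firefly luciferase reporter; series mostly up to about 92 µM; nearly all actives have a fitted effect of over 15% in size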). In outline:
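Hedgehog pathway agonism scored by increased firefly luciferase luminescence in 3T3Gli1-Luc cells treated 24 hr at 37 C; detection used a 30 min room-temperature reagent incubation.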

A short description of assay [6]: qHTS assay to identify small molecule antagonists of the sonic hedgehog signaling (Shh) pathway (AID 1259369; calls by dose curve; also: nearly all actives have a fitted effect of over 45% in size; also: potency is read from the fitted curve at half-maximal effect). Summed up: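 NIH/3T3 stable Gli1-Luc clone, 2,000 cells/well, 4hr settle; cpd + conditioned medium 24hr; Luc reagent 30min RT; luminescence.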
Assay [7] concerns the target Estrogen receptor (Homo sapiens) (UniProt P03372). In words: qHTS assay to identify small molecule antagonists of the estrogen receptor alpha (ER-alpha) signaling pathway using the BG1 cell line in the presence of 0.1 nM 17-beta-estradiol (AID 1259244). Also: nearly all actives have a fitted effect of over 50% in size. In outline:
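Compounds were tested against 0.1 nM (final) 17beta-estradiol in VM7Luc4E2 cells, which express full-length ER-alpha and an ERE-luciferase reporter; luminescence was recorded following 22 h exposure.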

The nature of assay [8]: qHTS assay to identify small molecule phospholipidosis (PLD) inducers (AID 1259344; active = well fitted curve in the direction sought with a large enough effect; an effect the other way counts as inactive or inconclusive). In outline:
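Phospholipid accumulation was scored by imaging: fixed, Hoechst-counterstained HepG2 cells stained with LipidTOX Red after 24 h compound exposure at 37 C. Read-outs were pit count and pit intensity per well or per cell, with amiodarone and DMSO controls.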
% is scaled to controls: 0 for no effect and ±100 for the full control effect.

Estrogen receptor (Homo sapiens), sequence (P03372 whole entry, looked up): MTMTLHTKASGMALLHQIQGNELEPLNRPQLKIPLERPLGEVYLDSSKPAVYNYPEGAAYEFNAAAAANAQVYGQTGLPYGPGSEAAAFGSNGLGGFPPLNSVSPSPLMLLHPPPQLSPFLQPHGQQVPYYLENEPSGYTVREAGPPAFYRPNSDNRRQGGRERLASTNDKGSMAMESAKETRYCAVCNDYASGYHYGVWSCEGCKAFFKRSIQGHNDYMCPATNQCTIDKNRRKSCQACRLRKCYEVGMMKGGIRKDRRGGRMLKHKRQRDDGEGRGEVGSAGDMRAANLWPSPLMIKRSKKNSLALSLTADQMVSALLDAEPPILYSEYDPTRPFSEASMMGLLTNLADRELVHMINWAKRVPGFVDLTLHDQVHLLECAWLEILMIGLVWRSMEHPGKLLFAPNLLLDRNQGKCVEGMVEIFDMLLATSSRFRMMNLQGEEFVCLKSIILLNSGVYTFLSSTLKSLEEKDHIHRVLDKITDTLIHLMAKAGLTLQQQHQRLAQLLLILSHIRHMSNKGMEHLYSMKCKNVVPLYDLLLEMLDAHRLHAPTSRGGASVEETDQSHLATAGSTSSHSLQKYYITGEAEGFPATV

Regarding `O=S(=O)(O)CCN1CCN(CCO)CC1`, the Potency result in assay [1], in assay [3], in assay [4] and in assay [6] was “inactive” in each case. Further, the result in assay [2] and in assay [5] was inactive.

As for `COC(=O)CCCCCCCC(=O)OC`, the Potency result in assay [7], in assay [1], in assay [3], in assay [4] and in assay [6] was “inactive” each time. Moreover, the compound was called inactive in assay [2] and in assay [5].

Turning to `C[C@H](N)[C@H](O)c1cccc(O)c1`, the Potency entry in assay [7], in assay [1], in assay [3], in assay [4] and in assay [6] was “inactive” throughout. Further, the outcome in assay [8], in assay [2] and in assay [5] was inactive.

Regarding `Cc1ccccc1C(=O)Nc1ccc(C(=O)N2CCCC(N(C)C)c3ccccc32)cc1` (centres undefined), the Potency entry in assay [7] and in assay [1] was “inactive” each time. The compound was classed as inactive in assay [2] and in assay [5]. Also, in assay [6], the Potency is 15 µM (active).

In the case of `CCCCCCCC/C=C\CCCCCCCC(=O)OCCCC`, the values for the activity change, negative = inhibition in assay [7], in assay [1] and in assay [6] were -2.58% [at 19 µM], 2.78% [at 19 µM] and 17.1% [at 19 µM], respectively. For the same compound, the activity change, negative = cytotoxicity in assay [2] was -0.686% [at 19 µM]. Besides, the values for the viability change, negative = cytotoxic in assay [3] and in assay [4] were -5.96% [at 19 µM] and 1.8% [at 19 µM], respectively. The activity change in assay [5] is -0.497% [at 18.9 µM].

Consider `CCCCCCCCCCCCCC`, for which the Potency entry in assay [1], in assay [3], in assay [4] and in assay [6] was “inactive” in each case. In addition, the result in assay [2] and in assay [5] was inactive.

Take `COc1cc(NS(=O)(=O)c2ccc(N)cc2)nc(OC)n1`: the Potency result in assay [7], in assay [1], in assay [3], in assay [4] and in assay [6] was “inactive” in each case. Further, the call in assay [8], in assay [2] and in assay [5] was inactive.

On to `COc1cc2c(cc1OC)[C@@H]1CC(=O)[C@@H](CC(C)C)CN1CC2`, for which the Potency entry in assay [7], in assay [1], in assay [3] and in assay [4] was “inactive” each time. Further, the compound was classed as inactive in assay [8], in assay [2] and in assay [5].

Regarding `CCCCCCOC(=O)CC`, the Potency result in assay [7], in assay [1], in assay [3], in assay [4] and in assay [6] was “inactive” each time. Also, the call in assay [2] was inactive.

Consider `O=S(O)(O)=S`, for which the figures for the activity change, negative = inhibition in assay [7], in assay [1] and in assay [6] were 19% [at 8.39 µM], 3.04% [at 8.39 µM] and 0.751% [at 8.39 µM], respectively. Further, the activity change, negative = cytotoxicity in assay [2] is 0.217% [at 8.39 µM]. The viability change, negative = cytotoxic in assay [3] is -0.643% [at 8.39 µM]; in assay [4], 1.07% [at 8.39 µM]. Further, the activity change in assay [5] is -0.163% [at 8.39 µM].

For `C[C@H](CCC(=O)O)[C@H]1CC[C@H]2[C@@H]3C(=O)C[C@@H]4CC(=O)CC[C@]4(C)[C@H]3CC(=O)[C@]12C`, the Potency entry in assay [7], in assay [1], in assay [3], in assay [4] and in assay [6] was “inactive” each time. The result in assay [8], in assay [2] and in assay [5] was inactive.

`Cc1ccccc1N=O`: the Potency entry in assay [1], in assay [3], in assay [4] and in assay [6] was “inactive” each time. In addition, the compound was classed as inactive in assay [2] and in assay [5].

Turning to `CC(CO)c1ccccc1` (centres undefined), the Potency entry in assay [7], in assay [1], in assay [3], in assay [4] and in assay [6] was “inactive” throughout. Besides, the compound was classed as inactive in assay [2] and in assay [5].

For the compound `Cc1nc2n(c(=O)c1CCN1CCC(c3noc4cc(F)ccc34)CC1)CCC[C@H]2O`, the activity change, negative = inhibition in assay [7] is 1.12% [at 19 µM]; in assay [1] it was -1.31% [at 19 µM]; in assay [6], -4.73% [at 19 µM]. For the same compound, the compound was called inactive in assay [8]. Moreover, in assay [2], the activity change, negative = cytotoxicity was -0.155% [at 19 µM]. Besides, the figures for the viability change, negative = cytotoxic in assay [3] and in assay [4] were -0.31% [at 19 µM] and -0.26% [at 19 µM], respectively. The activity change in assay [5] was -0.0213% [at 18.9 µM].

Take `NS(=O)(=O)c1ccc(NC(=O)CCC(=O)O)cc1`: the Potency result in assay [7], in assay [1], in assay [3], in assay [4] and in assay [6] was “inactive” throughout. For the same compound, the compound was called inactive in assay [8] and in assay [2].

As for `CC(C)CC(=O)O`, the Potency entry in assay [7], in assay [1], in assay [3], in assay [4] and in assay [6] was “inactive” in each case. The outcome in assay [2] and in assay [5] was inactive.

Regarding `CC(C)C(=O)OCCc1ccccc1`, the Potency entry in assay [7], in assay [1], in assay [3], in assay [4] and in assay [6] was “inactive” in each case. For the same compound, the result in assay [2] and in assay [5] was inactive.

In the case of `BrCc1cccc(Oc2ccccc2)c1`, the Potency result in assay [1], in assay [3], in assay [4] and in assay [6] was “inactive” each time. The compound was classed as inactive in assay [2] and in assay [5].

In the case of `C=C(C)C(=O)OCC(C)(C)COC(=O)C(=C)C`, the Potency result in assay [7], in assay [1], in assay [3], in assay [4] and in assay [6] was “inactive” throughout. Besides, the compound was classed as inactive in assay [2] and in assay [5].

For `CC(CN)CC(C)(C)CCN` (centres undefined), the Potency result in assay [1], in assay [3], in assay [4] and in assay [6] was “inactive” in each case. Also, the outcome in assay [2] and in assay [5] was inactive.

For `O=C(OCC1(COC(=O)c2cccnc2)CCCC(COC(=O)c2cccnc2)(COC(=O)c2cccnc2)C1O)c1cccnc1`, the compound was called inactive in assay [8] and in assay [2]. The Potency result in assay [1] and in assay [6] was “inactive” each time.

On to `O=S(=O)(O)c1ccc2cc(O)c(S(=O)(=O)O)cc2c1`, for which the Potency entry in assay [7], in assay [1], in assay [3], in assay [4] and in assay [6] was “inactive” throughout. Also, in assay [2], the call was inactive.

With `CCOC(=O)[C@H](CCc1ccccc1)N[C@@H](C)C(=O)N1C(=O)N(C)C[C@H]1C(=O)O`, the Potency entry in assay [7], in assay [1], in assay [3], in assay [4] and in assay [6] was “inactive” each time. The call in assay [8], in assay [2] and in assay [5] was inactive.

Turning to `ClCCCl`, the Potency entry in assay [7], in assay [1], in assay [3], in assay [4] and in assay [6] was “inactive” in each case. The outcome in assay [2] was inactive.

In the case of `CCOC(=O)c1ncn2c1CN(C)C(=O)c1cc(F)ccc1-2`, the Potency entry in assay [7], in assay [1], in assay [3], in assay [4] and in assay [6] was “inactive” throughout. Besides, the compound was classed as inactive in assay [8], in assay [2] and in assay [5].

Turning to `COc1cc(N)ccc1C`, the Potency result in assay [1], in assay [3], in assay [4] and in assay [6] was “inactive” throughout. The call in assay [2] and in assay [5] was inactive.
